Only some compounds are listed: those with a hit (about 4.3% of all), similar ones and a draw of the others.
GLP-1R inv ag: qHTS of GLP-1 Receptor Inverse Agonists (Inhibition Mode) | Glucagon-like peptide 1 receptor (Homo sapiens), P43220 | HEK293 GLP-1R CRE-luciferase, luminescence, 24 h; GLP-1R form is constitutively active | Potency, µM (series often up to 38.3 µM), for inactives: top-dose activity change, negative = inhibition, hits mostly inhibitors | 1.6% of 410,000 active | AID 624417, 2012; note: potency is the fitted concentration of half-maximal effect; % is set by controls: 0 for no effect and ±100 for the full control effect; nearly all actives have a fitted effect of over 55% in size
Target sequence (P43220 whole entry, looked up): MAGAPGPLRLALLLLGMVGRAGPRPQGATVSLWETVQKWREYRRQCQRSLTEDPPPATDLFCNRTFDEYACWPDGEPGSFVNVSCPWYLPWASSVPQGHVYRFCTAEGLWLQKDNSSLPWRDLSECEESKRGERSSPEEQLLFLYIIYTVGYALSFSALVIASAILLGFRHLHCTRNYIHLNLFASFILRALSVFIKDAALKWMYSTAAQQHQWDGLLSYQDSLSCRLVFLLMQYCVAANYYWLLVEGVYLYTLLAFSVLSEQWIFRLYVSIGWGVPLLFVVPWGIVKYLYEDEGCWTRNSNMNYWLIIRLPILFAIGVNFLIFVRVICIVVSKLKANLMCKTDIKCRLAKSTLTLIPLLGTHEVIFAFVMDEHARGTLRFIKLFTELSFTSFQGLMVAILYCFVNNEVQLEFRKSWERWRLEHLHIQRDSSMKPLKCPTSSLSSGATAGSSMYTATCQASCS
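Readout was luciferase luminescence, measured 12 min after detection reagent at room temperature. Beforehand, GLP-1R reporter HEK293 cells had sat 12 h, then received compounds for 24 hr at 37 deg C.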
D3 ag: qHTS of D3 Dopamine Receptor Agonist: qHTS. D(3) dopamine receptor (Homo sapiens), P35462. D3R DiscoveRx beta-arrestin cells, luminescence, 90 min. max activation, %. 0.58% of 410,000 active. AID 652048, 2013; in the data active = max activation above about 30%; note: 0% is about no effect
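Agonist mode: compounds and dopamine controls were applied to plated cells for 90 min at 37 degrees C after an overnight attachment at 1500 cells/well. Luminescent read-out followed 30 - 60 minutes at room temperature with DiscoveRx detection reagent.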
GLP1R ag: qHTS of GLP-1 Receptor Agonists. Glucagon-like peptide 1 receptor (Homo sapiens), P43220. HEK293 GLP-1R CRE-luciferase, luminescence, 4-6 h; cells express a hypersensitive GLP-1R form. Potency, µM (series often up to 45.6 µM), for inactives: at the top dose activation, actives largely listed as activators. 0.007% of 380,000 active; note: potency is the fitted concentration of half-maximal effect; % of control where 0% means no effect
D3 antag: qHTS of D3 Dopamine Receptor Antagonist: qHTS | D(3) dopamine receptor (Homo sapiens), P35462 | max response, negative = inhibition, % | D3R cells, DiscoveRx beta-arrestin luminescence, antagonist mode; hits give low values | 2.5% of 360,000 active | AID 652054, 2013; in the data active = max response below about -50%; inconclusive = no clear call, values can overlap the other calls; note: % is set by controls: 0 for no effect and ±100 for the full control effect
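Cells plated overnight at 1500 cells/well, then exposed to library compounds with dopamine controls for 90 minutes at 37 degrees C. DiscoveRx reagent added for 30–60 minutes at room temperature; luminescence read, quantitative HTS format.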
* = called active by the depositor; ? = inconclusive; nt = no result shown; ! = not confirmed by another sample; [ ] = dose if it differs, or a comment. Unless noted, calls come from the whole dose curve; as a rule, active = well fitted curve in the direction sought with a large enough effect; inconclusive = small, poorly fitted or top-dose-only effect, or another doubt; inactive = no such curve, though single readings can be large; an effect the other way counts as inactive or inconclusive.

SMILES | GLP-1R inv ag | D3 ag | GLP1R ag | D3 antag
COc1cccc(N2CCN(Cc3cccnc3)CC2)c1 | -12% | -12 | 16% | ?
COC(=O)c1ccccc1NC(=O)c1cnc(Nc2ccc(OC)cc2)c2ccccc12 | -17% | 7 | 10% | nt
FC(F)(F)c1cc(Nc2ccccc2)nc(-c2ccccn2)n1 | 3.5µM* | -2 | 14% | -5
O=C(CSc1nccn1-c1ccc(F)cc1)Nc1ccc(OC(F)(F)F)cc1 | ? | 4 | nt | nt
COc1ccc(C(=O)NCCC2=CCCCC2)cc1 | ? | -2 | -3% | 3
O=S1(=O)c2ccccc2N(Cc2ccc(Cl)cc2F)c2ccccc21 | 5% | -15 | nt | nt
CC(C)Cc1ccc(CN2CCCC(NC(=O)c3ccoc3)C2)cc1 (stereo not given) | 8.9µM* | -17 | 3% | -27
Cc1nnc(NC(=O)CSc2nc3c([nH]c4ccccc43)c(=O)n2-c2ccc(Cl)cc2)s1 | 16% | 1 | 12% | nt
COc1ccc(NC(=O)Cn2c(SCc3cccc(Cl)c3)nc3ccncc32)c(OC)c1OC | 6% | -18 | nt | nt
CN1CCN(CCCN2c3ccccc3Sc3ccc(C(F)(F)F)cc32)CC1 | 8.9µM* | -14 | -1% | -104*!
CCCN1C(=O)/C(=C/c2ccc(C)s2)SC1=Nc1ccc(OC)cc1 | 2% | -10 | 8% | -27
O=C(NCC(c1ccco1)N1CCN(c2ccccc2)CC1)C(=O)NC1CCCCC1 (stereo not given) | -15% | 37* | -16% | 3
S=c1[nH]nc(CSc2nc3ccccc3s2)n1Cc1ccccc1 | -26% | -5 | -8% | ?
CCN(Cc1ccc(NC(C)=O)cc1)CC1CCCN(CCc2cccc(OC)c2)C1 (stereo not given) | ? | -5 | -2% | -52*
COc1ccc(-c2cc(C)nc3c(-c4ccc(OC)c(OC)c4)c(C)nn23)cc1 | -35% | 25 | nt | nt
CC1N=C2c3ccccc3N=C(SCC(=O)NCCc3ccc(Cl)cc3)N2C1=O (stereo not given) | 20% | 5 | nt | nt
COCCn1c(C23CC4CC(CC(C4)C2)C3)n[nH]c1=S | ? | 3 | -13% | -3
CCc1ccc2c(c1)C1(NN=C(c3ccc(C)cc3)S1)C(=O)N2 (stereo not given) | -5% | -2 | ? | -94*
Cc1ccc(C(=O)COC(=O)c2cccc(NC(=O)c3ccc(Cl)cc3Cl)c2)cc1 | ? | 22 | nt | nt
COC(=O)c1cc([N+](=O)[O-])ccc1N1CCN(Cc2ccccc2)CC1 | -14% | -10 | 19% | -52*
CCc1nc(NC(C)(C)C)c2cnn(-c3ccccc3)c2n1 | 2µM* | 3 | 21% | -6
O=C1CC(N2CCN(C/C=C/c3ccccc3)CC2)C(=O)N1CCc1ccccc1 (stereo not given) | 0% | -20 | -1% | ?
CSc1nc(-c2ccccc2)nc(N2CCCC2)c1C(C)=O | 4% | 3 | 17% | 13
CCC(C)c1ccccc1OCCn1ccnc1 (stereo not given) | 0% | 0 | 4% | 0
CCc1ccc(N(CC)C(=O)c2cc3c(=O)oc4ccc(C)cc4c3s2)cc1 | 5% | 6 | -1% | nt
SMILES | GLP-1R inv ag | D3 ag | GLP1R ag | D3 antag
CCCCCCn1cc(CN2CC(N3CCN(C4CCN(C)CC4)CC3)CS2(=O)=O)nn1 (stereo not given) | -10% | -3 | -1% | 16
CC1CCN(CCCCOc2ccc(C(=O)c3ccccc3)cc2)CC1 | ? | -15 | -6% | -75*
CCn1cc(C(=O)N(C)Cc2ccccc2)c(=O)c2cc(S(=O)(=O)N3CCc4ccccc4C3)ccc21 | -15% | 3 | -3% | nt
NCCC(=O)N1c2ccccc2Sc2ccc(Cl)cc21 | ? | -6 | -2% | -10
Cc1c(O)ccc2c(CN3CCN(C/C=C/c4ccccc4)CC3)cc(=O)oc12 | 3.5µM* | -31 | 7% | -16
c1ccc(-c2ccccc2OCCCCN2CCCCC2)cc1 | ? | -38 | 0% | -71*
Cc1ccc(NC(=O)N2CCN(Cc3nc4ccc(C)cc4o3)CC2)cc1 | -20% | 2 | nt | nt
COc1ccc(/C=C2\SC(=N)N(c3nccs3)C2=O)cc1OC | 10µM* | -6 | 33% | 0
CC(=O)C1=C(C)NC(=O)NC1c1ccccc1OCC(=O)NCCc1ccccc1 (stereo not given) | 16% | 5 | -10% | -64*
Cc1cccc(NC(=O)[C@H](NC(=O)[C@@H]2Cc3ccccc3CN2)c2ccccc2)c1 | ? | -20 | -4% | -89*
CCOC(=O)C(=CNc1ccc(NC2=NCC(C)(C)S2)cc1)C(=O)OCC | 151% | 52* | 14% | 104
C/C(=C\c1ccccc1)CN1CCN(c2ccccc2F)CC1 | ? | -29 | 2% | -82*
CCOCN(C(=O)Cn1c(CC(C)C)nc2ccccc21)c1c(C)cccc1CC | 11µM* | 1 | -4% | nt
CC(C)(C)OC(=O)N(CCc1ccccc1)Cc1ccccc1OCc1ccc(NC(=O)C2CCC2)cc1 | 3.5µM* | 28 | -2% | 28
c1ccc(-c2nc(NCc3ccco3)c3ccccc3n2)nc1 | ? | -16 | -3% | -56*
S=C(N/N=C/c1cccc2ccccc12)Nc1cccc(Cl)c1 | ? | -12 | 14% | -54*
Cc1ccc(C)c(N2CCN(C(=O)c3ccc(CS(=O)(=O)c4ccccc4C)o3)CC2)c1 | ? | 75* | -9% | 29
CC1=NC(=O)C(N=Nc2cccc(C(=O)O)c2)N1c1ccccc1 (stereo not given) | -8% | -5 | -24% | ?
O=C(Cn1ncc2c3ccccc3n(Cc3ccc(F)cc3)c2c1=O)NCc1ccccn1 | -17% | -7 | nt | nt
COc1ccc(C(=O)NNC(=O)Cc2nc3nc(C)cc(C)n3n2)cc1 | -10% | 0 | 0% | 7
Cc1c(C)c2cccnc2c2ncccc12 | ? | -21 | 2% | -103*
O=C(CSc1nc2ccccc2s1)N1c2ccccc2Sc2ccccc21 | 5.6µM* | 2 | 0% | 10
O=C(O)c1ccc2c(c1)C(=O)N(Cc1ccccc1)C2=O | 5% | -2 | -4% | -51*
CCC(C(=O)O)C1OC(C(C)C(O)C(C)C(=O)C(CC)C2OC3(C=CC(O)C4(CCC(C)(C5CCC(O)(CC)C(C)O5)O4)O3)C(C)CC2C)C(C)CC1C (stereo not given) | nt | nt | -6% | nt
O=C(O)c1cccc2c1/C(=N/Nc1ccc([N+](=O)[O-])cc1[N+](=O)[O-])c1ccccc1-2 | -2% | -6 | -2% | -54*
C/C(=C\C(=O)c1ccc(Br)cc1)NNC(=O)c1ccc(O)cc1 | 4.5µM* | -1 | -7% | -11
Cc1c(C(=O)NCc2ccccc2C(F)(F)F)sc(=O)n1Cc1ccc2ccccc2c1 | ? | 6 | -4% | 5
CCC(C)n1ncn(-c2ccc(N3CCN(c4ccc(OC[C@H]5CO[C@](Cn6cncn6)(c6ccc(Cl)cc6Cl)O5)cc4)CC3)cc2)c1=O (stereo not given in full) | nt | 7 | nt | nt
